# Reference: PubChem BioAssay AID488821 (National Center for Advancing Translational Sciences (NCATS), 2010)
# Records with an inconclusive call do not appear. Unmarked numbers belong to inactive results. Active and inactive are the calls of the source. Calls come from the whole dose curve; as a rule, active = well fitted inhibition curve with a large enough effect; inconclusive = small, poorly fitted or top-dose-only effect, or effect the other way; inactive = flat fitted curve, though single readings scatter.
# Assay: Counterscreen Assay for Enhancers of SMN2 Splice Variant Expression: Modulation of SMN1 Expression for Further Probe SAR
# Settings: HEK293 SMN1-luciferase reporter, luminescence, 30-36 h; series mostly up to 46.1 µM; activity change, negative = inhibition: at the top concentration
# Text: NIH Chemical Genomics Center [NCGC] NIH Molecular Libraries Probe Production centers Network [MLPCN] MLPCN Grant: R03 MH084179-01 Assay Submitter (PI): Elliot Androphy NCGC Assay Overview: Spinal muscular atrophy (SMA) is caused by insufficient levels of the survival motor neuron protein SMN. The SMN locus on chromosome 5q13 contains two inverted copies of SMN called SMN1 and SMN2 which are 99% identical at the amino acid level. SMN1 is a fully functional protein and SMN2 skips exon 7 90% of the time. Skipping of exon 7 produces non-functional protein product. 10% of the SMN2 protein includes exon 7 and is fully functional. In the SMA disease state, mutations in the SMN1 locus are the cause of the disease state. Because only 10% of SMN2 is of the fully functional form, it is not sufficient to overcome the deficiency produced by the loss of the SMN1 product. A therapy that either increases the amount of SMN2 product made increases the inclusion of exon 7 has been proposed for the treatment of SMA. We have designed an assay to identify small molecules that can increase the amount of functional SMN2 product by appending a luciferase reporter gene after the native SMN2 gene, such that inclusion of exon 7 in the expressed product places the luciferase sequence in frame, thus generating functional luciferase enzyme. As a counterscreen for nonspecific modulators of expression, we have run compounds through a similar assay that measures expression of an SMN1-luciferase chimera.
# NCGC Assay Protocol Summary: This screen utilizes a luciferase reporter gene assay, combining the promoter with the major portion of the native SMN1 cDNA (exons 1 -7, intron 8 , exon 8 fused to luciferase) stably expressed in HEK293 cells. Compounds that increase luciferase signal presumably enhance expression of the functional SMN1 splice variant. Passaging media contained DMEM w/ glutamax (+phenol red) 10% FCS, 1x pen/strep, 200 ug/ml hygro, 1x sodium pyruvate. Assay media contained DMEM w/ glutamax (-phenol red) 10% FCS, 1x pen strep, 1x pyruvate Sequence, Parameter, Value, Description (1) Cells, 5 uL, 2000 cells/well, 1536 TC treated White solid bottom plate (2) Time, 10-12 hours, 37C 5% CO2 (3) Compound, 23 nl, MLSMR Library (4) Control Compound, 23 nL, Sodium butyrate st 4.5mM (final) conc (5) Time, 30-36 hours, 37C 5% CO2 (6) Reagent, 3 ul, One Glo (TM) from Promega (7) Time, 5-15 minutes, Room temp (8) Detector, Viewlux: luminescent read, 60 second integration, high speed 2x binning Keywords: Spinal muscular atrophy, SMA, SMN2, high throughput screening, MLSMR, MLPCN, NIH Roadmap, qHTS and NCGC
Structure (SMILES),"activity change, negative = inhibition [%]",Potency
CS(=O)(=O)c1ccc(-c2csc(N3CCC(C(N)=O)CC3)n2)cc1,-2.95,
NC(=O)C1CCN(c2ncc(-c3cccc(N4CCCC4)c3)s2)CC1,,12.2 µM (active)
CN(C)c1cccc(-c2cnc(N3CCC(C(N)=O)CC3)nc2)c1,,1.22 µM (active)
NC(=O)C1CCN(c2nc(-c3ccccc3[N+](=O)[O-])cs2)CC1,15.1,
NC(=O)C1CCN(c2nc(-c3ccc(OC(F)(F)F)cc3)cs2)CC1,5.89,
CC(C)Oc1cccc(-c2cnc(N3CCC(C(N)=O)CC3)s2)c1,,4.87 µM (active)
CC(=O)N1CCN(c2nc(-c3ccc(Br)cc3)cs2)CC1,,15.4 µM (active)
NC(=O)C1CCN(c2nc(-c3cccc4ccccc34)cs2)CC1,-3.85,
CC(C)COc1ccc(-c2csc(N3CCC(C(N)=O)CC3)n2)cc1,-19.3,
Cc1cnc(N2CCC(C(N)=O)CC2)nc1-c1cccc(N(C)C)c1,17.8,
CC(C)Oc1ccc(-c2csc(N3CCC(C(N)=O)CC3)n2)cc1,-20.3,
NC(=O)C1CCN(c2nc(-c3ccccc3Cl)cs2)CC1,-10.1,
NC(=O)C1CCN(c2ncc(-c3ccc4c(c3)OCCCO4)s2)CC1,,0.487 µM (active)
NC(=O)C1CCN(c2ncc(Br)cn2)CC1,9.17,
CN(C)c1cccc(-c2nccc(N3CCC(C(N)=O)CC3)n2)c1,14.2,
CC(=O)C1CCN(c2ncc(-c3ccc4c(c3)OCCCO4)s2)CC1,,4.87 µM (active)
CC(=O)Nc1ccc(-c2csc(N3CCC(C(N)=O)CC3)n2)cc1,17.6,
NC(=O)C1CCN(c2ncc(-c3ccc4c(c3)OC(F)(F)O4)s2)CC1,,15.4 µM (active)
NC(=O)C1CCN(c2ncc(-c3ccc4c(c3)OCO4)s2)CC1,,0.972 µM (active)
O=C(O)C1CCN(c2ncc(-c3ccc4c(c3)OCCCO4)s2)CC1,,0.244 µM (active)

Structure (SMILES),"activity change, negative = inhibition [%]",Potency
CC(=O)C1CCN(c2ncc(-c3cccc(N(C)C)c3)s2)CC1,,12.2 µM (active)
NC(=O)C1CCN(c2nc(-c3ccc([N+](=O)[O-])cc3)cs2)CC1,-14.7,
NC(=O)C1CCN(c2nc(-c3ccccc3)cs2)CC1,-16.6,
CN(C)c1cccc(-c2ncc(F)c(N3CCC(C(N)=O)CC3)n2)c1,-14.2,
NC(=O)C1CCN(c2nc(-c3ccc(Oc4ccccc4)cc3)cs2)CC1,-6.89,
N#Cc1ccc(-c2csc(N3CCC(C(N)=O)CC3)n2)cc1,-8.95,
CN(C)c1cccc(-c2cc(N3CCC(C(N)=O)CC3)ncn2)c1,-22.8,
NC1CCN(c2nc(-c3ccc(Br)cc3)cs2)CC1,,19.4 µM (active)
N#Cc1cccc(-c2csc(N3CCC(C(N)=O)CC3)n2)c1,6.78,
NC(=O)C1CCN(c2ncc(-c3cccc(N4CCCCC4)c3)s2)CC1,-28.5,
CC(C)Oc1cccc(-c2ccnc(N3CCC(C(N)=O)CC3)n2)c1,,9.72 µM (active)
NC(=O)C1CCN(c2nc(-c3cccc(F)c3)cs2)CC1,-5.59,
NC(=O)C1CCN(c2ncc(Br)s2)CC1,-5.62,
NC(=O)C1CCN(c2nc(-c3ccc4c(c3)OCCCO4)cs2)CC1,,7.72 µM (active)
NC(=O)C1CCN(c2nc(-c3ccc(C(F)(F)F)cc3)cs2)CC1,-27.4,
NC(=O)C1CCN(c2ncc(-c3ccc(Cl)cc3)s2)CC1,,9.72 µM (active)
CN(C)c1ccc(-c2csc(N3CCC(C(N)=O)CC3)n2)cc1,-11.1,
CCOc1ccc(-c2csc(N3CCC(C(N)=O)CC3)n2)cc1,-16.1,
Nc1nc(N)c2c(OCC3CCN(Cc4ccccc4F)CC3)cccc2n1,,19.4 µM (active)
NC(=O)C1CCN(c2nc(-c3ccc(OCc4ccccc4)cc3)cs2)CC1,-12.4,
